Assay results: PubChem BioAssay (NCI)
This is part of a sample that, as a whole, favours compounds with a hit. Of some 83,000 tested, about 20% had one in any assay.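 96-well plates, one dose, 48 hours. Percent growth reported; active if below 10.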 Calls of active or inactive are those of the source.

What was measured:
Assay in all cases: NCI-60 one-dose screen, 48 h (100 = growth as untreated, 0 = no growth, -100 = all killed)
Conditions in all cases: 10 µM unless noted
HCT-15 colon = system: HCT-15 colon
HT29 colon = system: HT29 colon
SNB-75 CNS = system: SNB-75 CNS
SNB-19 CNS = system: SNB-19 CNS
U251 CNS = system: U251 CNS
PC-3 prostate = system: PC-3 prostate
SK-MEL-5 melanoma = system: SK-MEL-5 melanoma
UACC-62 melanoma = system: UACC-62 melanoma
LOX IMVI melanoma = system: LOX IMVI melanoma
SK-MEL-28 melanoma = system: SK-MEL-28 melanoma
SK-MEL-2 melanoma = system: SK-MEL-2 melanoma
EKVX NSCLC = system: EKVX NSCLC
SN12C renal = system: SN12C renal
UO-31 renal = system: UO-31 renal
TK-10 renal = system: TK-10 renal
ACHN renal = system: ACHN renal
A498 renal = system: A498 renal
CCRF-CEM leukemia = system: CCRF-CEM leukemia
MOLT-4 leukemia = system: MOLT-4 leukemia

Measured: growth

Cc1ccc2c(C3C(C#N)=C(N)Oc4cc5ccccc5cc43)cc(=O)oc2c1 (stereo not given)
inactive: HCT-15 colon 31% | SNB-75 CNS 20.3% | SNB-19 CNS 29.9% | U251 CNS 23.5% | PC-3 prostate 18.8% | SK-MEL-5 melanoma 13.6% | UACC-62 melanoma 39.2% | LOX IMVI melanoma 38.4% | SK-MEL-28 melanoma 64.4% | SK-MEL-2 melanoma 27.8% | EKVX NSCLC 40% | SN12C renal 46.3% | UO-31 renal 47.3% | TK-10 renal 47.6% | ACHN renal 50.6% | A498 renal 30.8% | CCRF-CEM leukemia 13% | MOLT-4 leukemia 20.8%
active: HT29 colon 6.66%

COc1ccc(-c2coc3c(CO)c(O)ccc3c2=O)cc1
active: U251 CNS -58.9% | PC-3 prostate -27.7% | LOX IMVI melanoma -27.9%
inactive: HCT-15 colon 43.2% | HT29 colon 85.8% | SNB-75 CNS 115% | SNB-19 CNS 72.5% | SK-MEL-5 melanoma 58.7% | UACC-62 melanoma 32.5% | SK-MEL-28 melanoma 88.8% | SK-MEL-2 melanoma 19.2% | EKVX NSCLC 72.1% | SN12C renal 10.1% | UO-31 renal 24.3% | TK-10 renal 75.2% | ACHN renal 20.8% | A498 renal 68.6% | CCRF-CEM leukemia 45.2% | MOLT-4 leukemia 91.3%

O=C(Cn1c2ccccc2c2ccncc21)N/N=C\c1ccc2ccccc2c1
inactive: HCT-15 colon 23.8% | SNB-19 CNS 40.5% | PC-3 prostate 13.8% | SK-MEL-5 melanoma 15.4% | LOX IMVI melanoma 19.4% | SK-MEL-28 melanoma 58.3% | SK-MEL-2 melanoma 63.8% | EKVX NSCLC 55.8% | SN12C renal 19.9% | TK-10 renal 55.1% | A498 renal 85.1% | CCRF-CEM leukemia 50.4% | MOLT-4 leukemia 41.7%
active: HT29 colon -8.93% | SNB-75 CNS 3.82% | U251 CNS -25.9% | UACC-62 melanoma 7.54% | UO-31 renal -28.3% | ACHN renal 4.98%

CC(=O)O[C@@H]1[C@@H](OC(C)=O)[C@H](OC(C)=O)CO[C@H]1Nc1cccc2ccccc12
inactive: HCT-15 colon 94% | HT29 colon 84.2% | SNB-75 CNS 93.9% | SNB-19 CNS 105% | U251 CNS 105% | PC-3 prostate 90.8% | SK-MEL-5 melanoma 103% | UACC-62 melanoma 97.2% | LOX IMVI melanoma 88.8% | SK-MEL-28 melanoma 110% | SK-MEL-2 melanoma 82.3% | EKVX NSCLC 99.8% | SN12C renal 94.3% | UO-31 renal 62.4% | TK-10 renal 115% | ACHN renal 98.8% | A498 renal 101% | CCRF-CEM leukemia 71.7%

O=C(O)c1ccccc1C(=O)c1ccc(I)cc1
inactive: HCT-15 colon 100% | HT29 colon 90% | SNB-75 CNS 98.1% | SNB-19 CNS 110% | U251 CNS 102% | PC-3 prostate 91.2% | SK-MEL-5 melanoma 102% | UACC-62 melanoma 105% | LOX IMVI melanoma 91% | SK-MEL-28 melanoma 107% | SK-MEL-2 melanoma 91.2% | EKVX NSCLC 97.5% | SN12C renal 104% | UO-31 renal 99.4% | TK-10 renal 95.6% | ACHN renal 104% | A498 renal 115% | CCRF-CEM leukemia 99.9% | MOLT-4 leukemia 94.3%

c1coc(CSc2ncnc3nc[nH]c23)c1
inactive: HCT-15 colon 101% | HT29 colon 110% | SNB-75 CNS 95.1% | SNB-19 CNS 86.2% | U251 CNS 102% | PC-3 prostate 90.1% | SK-MEL-5 melanoma 109% | UACC-62 melanoma 98.3% | LOX IMVI melanoma 89.2% | SK-MEL-28 melanoma 108% | SK-MEL-2 melanoma 105% | EKVX NSCLC 103% | SN12C renal 102% | UO-31 renal 86.5% | TK-10 renal 125% | ACHN renal 106% | A498 renal 90.8%

O=[N+]([O-])c1ccc(NS(=O)(=O)c2cc(Cl)ccc2Cl)c2ccccc12
inactive: HCT-15 colon 54.2% | HT29 colon 59.4% | SNB-75 CNS 60.6% | SNB-19 CNS 60.1% | U251 CNS 67.1% | PC-3 prostate 54.7% | SK-MEL-5 melanoma 14% | UACC-62 melanoma 17.1% | LOX IMVI melanoma 56.4% | SK-MEL-28 melanoma 35.4% | SK-MEL-2 melanoma 18.7% | EKVX NSCLC 50.9% | SN12C renal 45.8% | UO-31 renal 43% | TK-10 renal 75.8% | ACHN renal 78.9% | A498 renal 23.9% | CCRF-CEM leukemia 29.1% | MOLT-4 leukemia 46.8%

CC(C)(C)OC(=O)N1CCN(CCn2cc(C(F)(F)F)c3c(Cl)ncnc32)CC1
active: PC-3 prostate 8.61% | LOX IMVI melanoma -81% | UO-31 renal -80.8%
inactive: HCT-15 colon 10.9% | HT29 colon 23.5% | SNB-75 CNS 111% | SNB-19 CNS 37.3% | U251 CNS 17.3% | SK-MEL-5 melanoma 80% | UACC-62 melanoma 55.4% | SK-MEL-28 melanoma 52.8% | SK-MEL-2 melanoma 44.5% | EKVX NSCLC 101% | SN12C renal 71.9% | TK-10 renal 115% | ACHN renal 96.6% | A498 renal 103% | CCRF-CEM leukemia 28.5% | MOLT-4 leukemia 23.4%

NC(CSC(c1ccccc1)(c1ccccc1)c1ccc(F)cc1)C(=O)O (stereo not given)
inactive: HCT-15 colon 35.3% | SNB-19 CNS 35.3% | U251 CNS 31.5% | PC-3 prostate 15.8% | SK-MEL-5 melanoma 15.2% | UACC-62 melanoma 35.5% | LOX IMVI melanoma 46.4% | SK-MEL-28 melanoma 58.8% | SN12C renal 39% | UO-31 renal 25.3% | TK-10 renal 64.8% | ACHN renal 56.8% | A498 renal 58.2% | CCRF-CEM leukemia 11.1%
active: HT29 colon 4.36% | SNB-75 CNS -0.679% | SK-MEL-2 melanoma -30.6% | EKVX NSCLC 7.52% | MOLT-4 leukemia 9.44%

O=C(C[n+]1ccccc1Cl)c1ccc2c(c1)CCCC2
inactive: HCT-15 colon 102% | HT29 colon 79.7% | SNB-75 CNS 88.4% | SNB-19 CNS 108% | U251 CNS 97.7% | PC-3 prostate 87.3% | SK-MEL-5 melanoma 98.4% | UACC-62 melanoma 106% | LOX IMVI melanoma 101% | SK-MEL-28 melanoma 105% | SK-MEL-2 melanoma 103% | EKVX NSCLC 78.9% | SN12C renal 101% | UO-31 renal 93.6% | TK-10 renal 92.8% | ACHN renal 105% | A498 renal 91.3% | CCRF-CEM leukemia 90.6% | MOLT-4 leukemia 73.6%

Cc1[nH]n(C(=O)c2ccncc2)c(=O)c1N=Nc1ccc(S(=O)(=O)Nc2ccncn2)cc1
inactive: HCT-15 colon 112% | HT29 colon 109% | SNB-75 CNS 93.9% | SNB-19 CNS 105% | U251 CNS 105% | PC-3 prostate 100% | SK-MEL-5 melanoma 106% | UACC-62 melanoma 98.8% | LOX IMVI melanoma 93.6% | SK-MEL-28 melanoma 112% | SK-MEL-2 melanoma 116% | EKVX NSCLC 94.4% | SN12C renal 97% | UO-31 renal 85.1% | TK-10 renal 101% | ACHN renal 104% | A498 renal 111% | MOLT-4 leukemia 102%
active: CCRF-CEM leukemia -33.9%

O=C(O)c1cc2ccccc2cc1Nc1ccccc1
inactive: HCT-15 colon 99.4% | HT29 colon 117% | SNB-75 CNS 102% | SNB-19 CNS 94.6% | U251 CNS 93.5% | PC-3 prostate 95.7% | SK-MEL-5 melanoma 69.4% | UACC-62 melanoma 103% | LOX IMVI melanoma 91.8% | SK-MEL-28 melanoma 107% | SK-MEL-2 melanoma 99.2% | EKVX NSCLC 97.6% | SN12C renal 101% | UO-31 renal 82.5% | TK-10 renal 127% | ACHN renal 98.8% | A498 renal 102% | CCRF-CEM leukemia 94.1% | MOLT-4 leukemia 91.1%

CC(=O)c1cc2c(N)c(C(=O)Nc3cccc(Cl)c3)sc2nc1C
inactive: HCT-15 colon 72.4% | HT29 colon 82.3% | SNB-75 CNS 82.6% | SNB-19 CNS 91.3% | U251 CNS 91.4% | PC-3 prostate 74.4% | SK-MEL-5 melanoma 43.2% | UACC-62 melanoma 56.2% | LOX IMVI melanoma 89.5% | SK-MEL-28 melanoma 92.9% | SK-MEL-2 melanoma 39% | EKVX NSCLC 76.5% | SN12C renal 92.6% | UO-31 renal 78.7% | TK-10 renal 90.4% | ACHN renal 93% | A498 renal 37.4% | CCRF-CEM leukemia 92.8% | MOLT-4 leukemia 73.4%

CN(C)c1ncc(C#Cc2c(F)cccc2F)c2ccccc12
inactive: HCT-15 colon 88.1% | HT29 colon 70.6% | SNB-75 CNS 108% | SNB-19 CNS 88.8% | U251 CNS 80% | PC-3 prostate 75.7% | SK-MEL-5 melanoma 83.5% | UACC-62 melanoma 71.4% | LOX IMVI melanoma 85.2% | SK-MEL-28 melanoma 102% | SK-MEL-2 melanoma 81.5% | EKVX NSCLC 74.8% | SN12C renal 78.8% | UO-31 renal 54.8% | TK-10 renal 112% | ACHN renal 96.3% | A498 renal 100% | CCRF-CEM leukemia 96.3% | MOLT-4 leukemia 80.8%

CCC1S/C(=N\N=C(/C)c2cccs2)N(c2ccccc2)C1=O (stereo not given)
inactive: HCT-15 colon 99% | HT29 colon 91% | SNB-75 CNS 110% | SNB-19 CNS 114% | U251 CNS 105% | PC-3 prostate 98.4% | SK-MEL-5 melanoma 84.4% | UACC-62 melanoma 117% | LOX IMVI melanoma 105% | SK-MEL-28 melanoma 118% | SK-MEL-2 melanoma 141% | EKVX NSCLC 105% | SN12C renal 135% | UO-31 renal 110% | TK-10 renal 114% | ACHN renal 113% | A498 renal 108% | MOLT-4 leukemia 63.9%
active: CCRF-CEM leukemia -39.5%

COc1ccc(C2=NN(C(=O)COc3ccc(Cl)cc3)C(O)(c3cc(F)c(Cl)cc3Cl)C2)cc1 (stereo not given)
inactive: HCT-15 colon 98.6% | HT29 colon 99.4% | SNB-75 CNS 88.2% | SNB-19 CNS 94.7% | U251 CNS 104% | PC-3 prostate 75% | SK-MEL-5 melanoma 114% | UACC-62 melanoma 111% | LOX IMVI melanoma 83.8% | SK-MEL-28 melanoma 103% | SK-MEL-2 melanoma 99.2% | EKVX NSCLC 80.5% | SN12C renal 119% | UO-31 renal 74.7% | TK-10 renal 89.5% | ACHN renal 104% | A498 renal 95.3% | MOLT-4 leukemia 77.3%
active: CCRF-CEM leukemia 7.54%

CN(C)c1ccc2cc(-c3nc4ccccc4s3)c(N)nc2c1
inactive: HCT-15 colon 41% | HT29 colon 23.9% | SNB-75 CNS 63.9% | SNB-19 CNS 60.7% | U251 CNS 33.2% | PC-3 prostate 20.2% | SK-MEL-5 melanoma 58.7% | UACC-62 melanoma 95.5% | LOX IMVI melanoma 85.3% | SK-MEL-28 melanoma 98.3% | SK-MEL-2 melanoma 51.5% | EKVX NSCLC 67.7% | SN12C renal 48.5% | UO-31 renal 51.8% | TK-10 renal 111% | ACHN renal 102% | A498 renal 38.2% | MOLT-4 leukemia 22.4%
active: CCRF-CEM leukemia 6.43%
